Compounds without any hit were thinned out: in the full panel of roughly 83,000, 20% have a hit.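 Plates (96-well) were seeded with cells, treated with compound at one concentration, and incubated for 48 hours before percent growth was determined.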 Calls of active or inactive are those of the source. The calls were made as follows: active = growth percent below 10; inactive = the rest.
What was measured:
Assay in all cases: NCI-60 one-dose screen, 48 h (100 = growth as untreated, 0 = no growth, -100 = all killed)
Conditions in all cases: 10 µM unless noted
DU-145 prostate = system: DU-145 prostate
K-562 leukemia = system: K-562 leukemia
MALME-3M melanoma = system: MALME-3M melanoma
MDA-MB-231 breast = system: MDA-MB-231 breast
RXF 393 renal = system: RXF 393 renal
SF-268 CNS = system: SF-268 CNS
SF-539 CNS = system: SF-539 CNS
UACC-257 melanoma = system: UACC-257 melanoma
M14 melanoma = system: M14 melanoma
HCT-15 colon = system: HCT-15 colon
HT29 colon = system: HT29 colon
SNB-75 CNS = system: SNB-75 CNS
SNB-19 CNS = system: SNB-19 CNS
U251 CNS = system: U251 CNS
PC-3 prostate = system: PC-3 prostate
SK-MEL-5 melanoma = system: SK-MEL-5 melanoma
LOX IMVI melanoma = system: LOX IMVI melanoma
SK-MEL-28 melanoma = system: SK-MEL-28 melanoma
UACC-62 melanoma = system: UACC-62 melanoma
SF-295 CNS = system: SF-295 CNS

Measured: growth

Cc1c(C)c(C)c([N+](=O)[O-])c([N+](=O)[O-])c1C
inactive: DU-145 prostate 92.2% | K-562 leukemia 119% | MALME-3M melanoma 90.1% | MDA-MB-231 breast 79.3% | RXF 393 renal 107% | SF-268 CNS 93% | SF-539 CNS 92% | UACC-257 melanoma 103% | M14 melanoma 104% | HCT-15 colon 94% | HT29 colon 102% | SNB-75 CNS 111% | SNB-19 CNS 95.4% | U251 CNS 101% | PC-3 prostate 84% | SK-MEL-5 melanoma 99.3% | LOX IMVI melanoma 95.9% | SK-MEL-28 melanoma 104%

CC1=NC(c2ccc(Cl)cc2)C2=C(N1)/C(=C/c1ccc(Cl)cc1)CCC2 (centres undefined)
inactive: DU-145 prostate 105% | K-562 leukemia 76.6% | MALME-3M melanoma 96.4% | MDA-MB-231 breast 107% | RXF 393 renal 90.8% | SF-268 CNS 99.3% | SF-539 CNS 103% | UACC-257 melanoma 93.7% | M14 melanoma 65.3% | HCT-15 colon 79.8% | HT29 colon 54.4% | SNB-75 CNS 86.6% | SNB-19 CNS 102% | U251 CNS 66% | PC-3 prostate 89.1% | SK-MEL-5 melanoma 84.9% | LOX IMVI melanoma 36.8% | SK-MEL-28 melanoma 93.9%

O=C1C(Cl)=C(N/N=c2/[nH][nH]/c(=N/NC3=C(Cl)C(=O)c4ccccc4C3=O)c3ccccc23)C(=O)c2ccccc21
inactive: DU-145 prostate 108% | MALME-3M melanoma 84.8% | MDA-MB-231 breast 42.8% | RXF 393 renal 73.7% | SF-268 CNS 41.7% | SF-539 CNS 47.3% | UACC-257 melanoma 97.7% | M14 melanoma 92.8% | HCT-15 colon 83.9% | HT29 colon 102% | SNB-75 CNS 63.6% | SNB-19 CNS 61.9% | PC-3 prostate 55.5% | SK-MEL-5 melanoma 62.6% | LOX IMVI melanoma 69.8% | SK-MEL-28 melanoma 104%
active: K-562 leukemia 9.7% | U251 CNS 2.88%

O=C(C=P(c1ccccc1)(c1ccccc1)c1ccccc1)CCl
inactive: MDA-MB-231 breast 16.2% | SNB-19 CNS 69.1% | U251 CNS 34.7%
active: DU-145 prostate -36.5% | K-562 leukemia -6.42% | MALME-3M melanoma -69.7% | RXF 393 renal -71.1% | SF-268 CNS -12.2% | SF-539 CNS -20% | UACC-257 melanoma -73.5% | M14 melanoma -61.5% | HCT-15 colon -18.2% | HT29 colon -54.2% | SNB-75 CNS 7.49% | PC-3 prostate 8.54% | UACC-62 melanoma -78.3% | LOX IMVI melanoma -85.5% | SK-MEL-28 melanoma -6.08%

CCN(CC)Cc1cc(Nc2ccnc3cc(Cl)ccc23)cc(-c2ccc(Cl)cc2)c1O
active: MALME-3M melanoma 10% | SF-268 CNS 8.65% | SF-539 CNS -25.6% | SNB-75 CNS -35.9% | U251 CNS 0.662% | SK-MEL-5 melanoma -49.6% | LOX IMVI melanoma 0.179%
inactive: DU-145 prostate 26.1% | K-562 leukemia 18.8% | MDA-MB-231 breast 48.7% | RXF 393 renal 46.4% | UACC-257 melanoma 10.5% | M14 melanoma 10.2% | HCT-15 colon 25.2% | HT29 colon 22.7% | SNB-19 CNS 32.8% | PC-3 prostate 25.2% | SK-MEL-28 melanoma 46%

COc1cc2cc(C(=O)Nc3ccccc3)c(N)nc2cc1OC
inactive: DU-145 prostate 12.7% | SF-268 CNS 26.2% | SF-539 CNS 34.3% | SNB-75 CNS 15.5% | SNB-19 CNS 21.2% | PC-3 prostate 17.7%
active: K-562 leukemia -49.2% | MALME-3M melanoma -78.2% | MDA-MB-231 breast -49.6% | RXF 393 renal -14.7% | UACC-257 melanoma -81.3% | M14 melanoma -67.3% | HCT-15 colon 2.25% | HT29 colon -70.6% | U251 CNS -6.06% | UACC-62 melanoma -85.3% | LOX IMVI melanoma -93.3% | SK-MEL-28 melanoma -98.3%

Cc1cc(NC(=O)C2c3ccccc3C(=O)N(CC(C)C)C2c2cccs2)no1 (centres undefined)
inactive: SF-268 CNS 27.8% | SF-539 CNS 18.2% | SNB-75 CNS 61.4% | SNB-19 CNS 81.9% | U251 CNS 21.2%
active: DU-145 prostate -9.63% | K-562 leukemia 3.46% | MALME-3M melanoma -62.1% | MDA-MB-231 breast -14.2% | RXF 393 renal -88.3% | UACC-257 melanoma -8.81% | M14 melanoma 1% | HCT-15 colon 7.04% | HT29 colon -29.4% | PC-3 prostate 9.17% | UACC-62 melanoma -84.5% | LOX IMVI melanoma -85.3% | SK-MEL-28 melanoma -86.8%

Nc1nc2ccc([C@@H]3Nc4ccc5[nH]ncc5c4[C@H]4[C@H]5CCC(C5)[C@H]43)cc2s1
inactive: K-562 leukemia 19.4% | MDA-MB-231 breast 47.2% | SF-268 CNS 48.4% | UACC-257 melanoma 29.3% | M14 melanoma 17.7% | HCT-15 colon 29.7% | SNB-19 CNS 30.8% | SK-MEL-5 melanoma 24.4% | LOX IMVI melanoma 40.7% | SK-MEL-28 melanoma 23.8%
active: DU-145 prostate 9.96% | MALME-3M melanoma -55.7% | RXF 393 renal -4.16% | SF-539 CNS 0.597% | HT29 colon 5.7% | SNB-75 CNS -24.8% | PC-3 prostate 6.63% | UACC-62 melanoma -88.6%

O=C1Nc2ccccc2/C1=C/c1c[nH]c2ccccc12
inactive: DU-145 prostate 98.1% | K-562 leukemia 82.8% | MALME-3M melanoma 88.1% | MDA-MB-231 breast 71.7% | RXF 393 renal 90.9% | SF-268 CNS 87.8% | SF-539 CNS 80.6% | UACC-257 melanoma 89.2% | M14 melanoma 91.8% | HCT-15 colon 63.9% | HT29 colon 100% | SNB-75 CNS 62.1% | SNB-19 CNS 83.8% | U251 CNS 76.2% | PC-3 prostate 72.3% | UACC-62 melanoma 81.8% | LOX IMVI melanoma 75.2% | SK-MEL-28 melanoma 101%

CCC(=O)NC(O)C(Cl)(Cl)C(C)Cl (centres undefined)
inactive: DU-145 prostate 116% | K-562 leukemia 112% | MALME-3M melanoma 87% | MDA-MB-231 breast 99.8% | RXF 393 renal 111% | SF-268 CNS 109% | SF-539 CNS 99.3% | UACC-257 melanoma 93.4% | M14 melanoma 98.7% | HCT-15 colon 95.6% | HT29 colon 95.4% | SNB-75 CNS 91.7% | SNB-19 CNS 98.4% | U251 CNS 98.6% | PC-3 prostate 98.2% | UACC-62 melanoma 97.5% | LOX IMVI melanoma 96.4% | SK-MEL-28 melanoma 104%

C=CCn1c(SCC(=O)Nc2ccc(/C(C)=N\O)cc2)nnc1-c1cc(-c2ccccc2)nc2ccccc12
active: LOX IMVI melanoma -58.1%
inactive: DU-145 prostate 75% | K-562 leukemia 27.6% | MALME-3M melanoma 96.3% | MDA-MB-231 breast 58.3% | RXF 393 renal 68.8% | SF-268 CNS 62.8% | SF-539 CNS 50.6% | UACC-257 melanoma 75.6% | M14 melanoma 34% | HCT-15 colon 50.8% | HT29 colon 49.9% | SNB-75 CNS 58.3% | SNB-19 CNS 68.5% | U251 CNS 59.1% | PC-3 prostate 43.5% | UACC-62 melanoma 24.3% | SK-MEL-28 melanoma 86.7%

O=c1[nH]c2ccccc2n2cc3cccnc3c12
inactive: DU-145 prostate 87.5% | K-562 leukemia 47.2% | MALME-3M melanoma 116% | MDA-MB-231 breast 65.7% | RXF 393 renal 80.8% | SF-268 CNS 79.3% | SF-539 CNS 75.5% | UACC-257 melanoma 97.1% | M14 melanoma 84.1% | HCT-15 colon 70.2% | HT29 colon 42.3% | SNB-75 CNS 86.2% | SNB-19 CNS 71% | U251 CNS 76.6% | PC-3 prostate 84.7% | SK-MEL-5 melanoma 73.2% | LOX IMVI melanoma 65.6% | SK-MEL-28 melanoma 107%

C#CCNC(=S)N/N=C(\C)c1ccccn1
active: RXF 393 renal 6.73% | SF-539 CNS 1.69% | M14 melanoma -21.7% | SK-MEL-5 melanoma -30.5%
inactive: DU-145 prostate 15.4% | K-562 leukemia 15.2% | MALME-3M melanoma 12.1% | MDA-MB-231 breast 39.5% | SF-268 CNS 14.7% | UACC-257 melanoma 16.4% | HCT-15 colon 28.4% | HT29 colon 31.5% | SNB-75 CNS 43.4% | SNB-19 CNS 38.8% | U251 CNS 23.1% | PC-3 prostate 48.1% | LOX IMVI melanoma 15.3% | SK-MEL-28 melanoma 55.3%

C=CCn1c(C)nc2cc(Nc3nc(Nc4ccc5nc(C)n(CC=C)c5c4)nc4ccccc34)ccc21
inactive: DU-145 prostate 115% | K-562 leukemia 102% | MALME-3M melanoma 94.5% | MDA-MB-231 breast 90% | RXF 393 renal 124% | SF-268 CNS 113% | SF-539 CNS 98.6% | UACC-257 melanoma 102% | M14 melanoma 109% | HCT-15 colon 107% | HT29 colon 103% | SNB-75 CNS 90.8% | SNB-19 CNS 100% | U251 CNS 94.4% | PC-3 prostate 95.8% | UACC-62 melanoma 95.8% | LOX IMVI melanoma 93.3% | SK-MEL-28 melanoma 106%

CC1(C)C(N(O)C(=O)Nc2ccc(Cl)cc2)N(c2ccc(Cl)cc2)C(=O)N1CC(=O)N/N=C/C=C/c1ccc([N+](=O)[O-])o1 (centres undefined)
active: MALME-3M melanoma -42.6% | MDA-MB-231 breast -48.7% | RXF 393 renal -77.9% | SF-539 CNS -73.3% | UACC-257 melanoma -33.7% | M14 melanoma -65.6% | HT29 colon -43% | SNB-75 CNS 9.93% | U251 CNS -14.4% | PC-3 prostate 8.77% | SK-MEL-5 melanoma -96.5% | UACC-62 melanoma -40.5% | LOX IMVI melanoma 0.58% | SK-MEL-28 melanoma -55.5%
inactive: DU-145 prostate 12.5% | K-562 leukemia 13.1% | SF-295 CNS 54.9% | HCT-15 colon 37.5% | SNB-19 CNS 48.5%

CC1=NN(c2cccc(S(N)(=O)=O)c2)C(=O)C1
inactive: DU-145 prostate 100% | K-562 leukemia 99.4% | MALME-3M melanoma 89.9% | MDA-MB-231 breast 97.1% | SF-268 CNS 91.6% | SF-295 CNS 87.8% | SF-539 CNS 91.5% | UACC-257 melanoma 124% | M14 melanoma 95.3% | HCT-15 colon 111% | HT29 colon 104% | SNB-75 CNS 82.7% | SNB-19 CNS 90.4% | U251 CNS 101% | PC-3 prostate 80.1% | SK-MEL-5 melanoma 92.8% | UACC-62 melanoma 89.7% | LOX IMVI melanoma 96.3% | SK-MEL-28 melanoma 111%

COc1cc2c(cc1OC)C(=O)OC2
inactive: DU-145 prostate 109% | K-562 leukemia 118% | MALME-3M melanoma 124% | MDA-MB-231 breast 102% | SF-268 CNS 100% | SF-295 CNS 102% | SF-539 CNS 97% | UACC-257 melanoma 13.3% | M14 melanoma 119% | HCT-15 colon 119% | HT29 colon 109% | SNB-75 CNS 78.7% | SNB-19 CNS 113% | U251 CNS 106% | PC-3 prostate 125% | SK-MEL-5 melanoma 99.4% | UACC-62 melanoma 97.6% | LOX IMVI melanoma 109% | SK-MEL-28 melanoma 147%

Source: PubChem BioAssay (NCI)
